For 23 compounds, outcome and Potency results are on record in PubChem BioAssay (Tox21).

Experiment [1] has as its target Bile acid receptor (Homo sapiens) (UniProt Q96RI1). The experiment in a line: qHTS assay to identify small molecule agonists of the farnesoid-X-receptor (FXR) signaling pathway (AID 743220; active means well fitted activation curve with a large enough effect in the signal ratio in the repeat runs, not every such curve was filed as active; the % refers to the signal ratio). In outline: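 FXR-UAS-bla HEK 293T cells carrying a UAS-driven beta-lactamase reporter were plated for 5 h at 37C/5% CO2, then exposed to DMSO-dissolved Tox21 10K compounds for 16 h at 37C. A LiveBLAzer B/G FRET substrate was loaded for 2 h at room temperature before fluorescence reading.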

Experiment [2] is described as follows: qHTS assay to identify small molecule agonists of the vitamin D receptor (VDR) signaling pathway - cell viability counter screen (AID 743224). Further: nearly all actives have a fitted effect of over 50% in size. Further: potency means the concentration at half of the fitted maximal effect. The procedure, abridged: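 In parallel with the bla FRET readout, cytotoxicity toward VDR-bla cells after 16 h compound exposure was assessed by CellTiter-Glo, with luminescence recorded after a 30 min room-temperature incubation.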
On the technique in general: qHTS replaces the single test concentration by a dilution series.

The nature of experiment [3]: qHTS assay to identify small molecule antagonists of the vitamin D receptor (VDR) signaling pathway - cell viability counter screen (AID 743225). Further: nearly all actives have a fitted effect of over 50% in size. Further: potency means the concentration at half of the fitted maximal effect. In outline: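 In this counter screen, VDR-bla HEK 293T cells receive test compound plus 3 nM final calcitriol for 16 h at 37C. Room-temperature steps of 2 h with the beta-lactamase substrate, then 30 min with CellTiter-Glo, precede the luminescence read.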

Experiment [4] in a line: qHTS assay to identify small molecule antagonists of the retinoid-related orphan receptor gamma (ROR-gamma) signaling pathway - cell viability counter screen (AID 1159520). Further: nearly all actives have a fitted effect of over 50% in size. Further: potency means the concentration at half of the fitted maximal effect. The procedure, abridged: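 Tet-on ROR gamma CHO cells (1,000/well) were plated 4 hr, given compounds in DMSO for 2 hr at 37 C, then induced with 1 uM final doxycycline for 16 hr. Viability was read as ATP by CellTiter-Glo luminescence after 30 min.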

The nature of experiment [5]: qHTS assay to identify small molecule antagonists of the farnesoid-X-receptor (FXR) signaling pathway - cell viability counter screen (AID 743221; active means well fitted cell-killing curve with a large enough effect in the repeat runs, not every such curve was filed as active; further: nearly all actives have a fitted effect of over 50% in size; further: potency means the concentration at half of the fitted maximal effect). The procedure, abridged:
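Compound effects on cell number were measured as CellTiter-Glo luminescence in HEK 293T cells expressing FXR-UAS-bla, after 16 h at 37 C with 50 uM CDCA (final).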

Experiment [6] can be described thus: qHTS assay to identify small molecule antagonists of the peroxisome proliferator-activated receptor delta (PPARd) signaling pathway - cell viability counter screen (AID 743213). Further: nearly all actives have a fitted effect of over 50% in size. Further: potency means the concentration at half of the fitted maximal effect. The procedure, abridged:
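Same-well viability: cells pre-incubated 5 h, dosed with compound plus 300 nM L165041, kept 17 h at 37 C, FRET substrate 2 h RT, then CellTiter-Glo 30 min RT and luminescence.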

Experiment [7] concerns the target Peroxisome proliferator-activated receptor delta (Homo sapiens) (UniProt Q03181). The experiment in a line: qHTS assay to identify small molecule agonists of the peroxisome proliferator-activated receptor delta (PPARd) signaling pathway (AID 743212; calls by dose curve;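 further: HEK293H cells with PPARd UAS beta-lactamase reporter GeneBLAzer system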). In outline: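 Beta-lactamase reporter read by fluorescence (LiveBLAzer B/G FRET, 2 h, room temperature). Test agents, in DMSO, incubated at 37 C with PPARd-bla HEK293H cells.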

The target is the same in experiment [8]. The experiment in a line: qHTS assay to identify small molecule antagonists of the peroxisome proliferator-activated receptor delta (PPARd) signaling pathway (AID 743215; active means well fitted inhibition curve with a large enough effect in the signal ratio in the repeat runs, not every such curve was filed as active; the % refers to the signal ratio;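 further: cells stimulated with agonist L165041 at 300 nM final during compound exposure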; further: potency means the concentration at half of the fitted maximal effect). In outline: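 Fluorescence from cleaved LiveBLAzer B/G FRET substrate (2 h, room temperature) reports PPARd-driven beta-lactamase in HEK293H UAS-bla cells. Cells had been treated 17 h at 37 C with compound plus 300 nM final L165041.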

Experiment [9] has as its target Vitamin D3 receptor (Homo sapiens) (UniProt P11473). Nature of the experiment: qHTS assay to identify small molecule antagonists of the vitamin D receptor (VDR) signaling pathway (AID 743223; active means well fitted inhibition curve with a large enough effect in the signal ratio in the repeat runs, not every such curve was filed as active; the % refers to the signal ratio). The procedure, abridged: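 Beta-lactamase activity in VDR-bla cells is measured by FRET substrate fluorescence (2 h, room temperature) after cells spend 16 h at 37C with test compound and 3 nM final 1alpha,25-dihydroxyvitamin D3.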

For experiment [10], the target named is Bile acid receptor (Homo sapiens) (UniProt Q96RI1). Nature of the experiment: qHTS assay to identify small molecule antagonists of the farnesoid-X-receptor (FXR) signaling pathway (AID 743217; active means well fitted inhibition curve with a large enough effect in the signal ratio in the repeat runs, not every such curve was filed as active; the % refers to the signal ratio; further: potency means the concentration at half of the fitted maximal effect). In outline: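 FRET fluorescence after 2 h room-temperature LiveBLAzer loading gives the readout. Prior step: FXR-bla HEK 293T cells, seeded and incubated 5 h, received test compounds plus 50 uM final CDCA for 16 h at 37 °C.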

Inconclusive results are not listed. Values without a mark were called inactive. The source made the active and inactive calls. Unless noted, the call rests on the fitted dose curve; in most records, active means well fitted curve in the direction sought with a large enough effect in the repeat runs; inconclusive means weak or mixed curves; inactive means no such curve, though single readings can be large; an effect the other way counts as inactive or inconclusive.

Sequence of Vitamin D3 receptor (Homo sapiens) (P11473 whole entry, looked up): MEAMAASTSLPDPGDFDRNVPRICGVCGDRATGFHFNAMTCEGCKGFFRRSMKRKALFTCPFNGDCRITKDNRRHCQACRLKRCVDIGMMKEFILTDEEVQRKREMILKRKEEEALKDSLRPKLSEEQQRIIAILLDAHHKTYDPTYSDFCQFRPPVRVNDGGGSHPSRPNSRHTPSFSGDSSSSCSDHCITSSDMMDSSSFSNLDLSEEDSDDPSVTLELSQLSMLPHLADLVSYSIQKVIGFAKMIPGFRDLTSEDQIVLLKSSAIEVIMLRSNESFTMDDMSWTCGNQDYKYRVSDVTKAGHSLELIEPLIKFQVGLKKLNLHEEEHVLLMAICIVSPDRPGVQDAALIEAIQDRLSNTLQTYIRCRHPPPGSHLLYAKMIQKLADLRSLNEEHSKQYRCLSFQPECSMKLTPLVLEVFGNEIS
Sequence of Peroxisome proliferator-activated receptor delta (Homo sapiens) (Q03181 whole entry, looked up): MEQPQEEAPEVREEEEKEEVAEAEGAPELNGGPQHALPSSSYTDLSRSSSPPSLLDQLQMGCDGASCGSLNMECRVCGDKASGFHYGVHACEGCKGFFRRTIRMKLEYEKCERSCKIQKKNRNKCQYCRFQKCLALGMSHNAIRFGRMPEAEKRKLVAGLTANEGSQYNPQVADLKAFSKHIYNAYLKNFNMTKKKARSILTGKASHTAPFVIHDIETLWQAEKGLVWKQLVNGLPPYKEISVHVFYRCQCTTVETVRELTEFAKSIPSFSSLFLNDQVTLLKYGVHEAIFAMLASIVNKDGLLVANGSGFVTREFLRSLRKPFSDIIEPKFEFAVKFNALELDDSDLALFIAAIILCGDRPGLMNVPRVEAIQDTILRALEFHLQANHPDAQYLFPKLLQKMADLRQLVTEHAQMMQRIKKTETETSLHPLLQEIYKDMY
Sequence of Bile acid receptor (Homo sapiens) (Q96RI1 whole entry, looked up): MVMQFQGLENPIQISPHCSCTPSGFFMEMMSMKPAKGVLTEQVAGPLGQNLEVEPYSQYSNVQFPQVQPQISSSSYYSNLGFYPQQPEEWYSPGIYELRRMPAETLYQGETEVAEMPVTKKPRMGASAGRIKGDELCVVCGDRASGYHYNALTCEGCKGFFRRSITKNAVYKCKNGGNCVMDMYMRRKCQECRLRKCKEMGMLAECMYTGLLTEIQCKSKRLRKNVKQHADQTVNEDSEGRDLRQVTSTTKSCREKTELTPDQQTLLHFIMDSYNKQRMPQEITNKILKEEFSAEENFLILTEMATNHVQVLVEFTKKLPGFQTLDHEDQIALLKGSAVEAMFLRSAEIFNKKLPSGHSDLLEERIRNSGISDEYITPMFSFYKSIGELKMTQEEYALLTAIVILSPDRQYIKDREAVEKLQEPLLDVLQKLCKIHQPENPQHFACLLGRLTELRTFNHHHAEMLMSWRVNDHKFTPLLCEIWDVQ

Regarding `C[C@H]1O[C@@H](O[C@H]2CC[C@@]3(C)[C@H](CC[C@@H]4[C@@H]3C[C@@H](O)[C@]3(C)[C@@H](C5=CC(=O)OC5)CC[C@]43O)C2)C[C@H](O)[C@@H]1O[C@H]1C[C@H](O)[C@H](O[C@H]2C[C@H](O)[C@H](O[C@@H]3O[C@H](CO)[C@@H](O)[C@H](O)[C@H]3O)[C@@H](C)O2)[C@@H](C)O1`, the compound was called inactive in experiment [1]. Also, the Potency in experiment [2] is 0.298 µM (active); in experiment [3], 0.338 µM (active). The Potency entry in [4] is “inactive”.

Take `COc1cc(/C=C/C(=O)CC(=O)/C=C/c2ccc(O)c(OC)c2)ccc1O`: the Potency in experiment [5] was 43.9 µM (active); in experiment [2], 49.3 µM (active); in experiment [3] it was 49.3 µM (active); in experiment [4], 48.9 µM (active).

As to `NCc1cccc(C2CCN(C(=O)c3ccc(C#Cc4ccccc4F)o3)CC2)c1`, the Potency in experiment [6] was 49 µM (active); in experiment [2], 54.9 µM (active); in experiment [3] it was 34.7 µM (active); in experiment [4], 43.3 µM (active). For the same compound, the call in [1] was inactive.

In the case of `O=C(CCN1CCC(c2ccccc2)C1)c1ccc2c(c1)OCCO2` (stereo not drawn), the Potency entry in experiment [6], in experiment [5] and in [3] was “inactive” throughout. In addition, the Potency in [4] was 26.6 µM (active).

Regarding `CC(Cc1ccc(O)c(O)c1)C(C)Cc1ccc(O)c(O)c1` (stereo not drawn), the Potency entry in experiment [6], in [5], in [2] and in [3] was “inactive” each time. In addition, the outcome in [1] was inactive.

For the compound `CN(C[C@@H](CC[N+]12CCC(C3CCCCC3)(CC1)CC2)c1ccc(Cl)c(Cl)c1)C(=O)c1cc(C(F)(F)F)cc(C(F)(F)F)c1`, the Potency in experiment [6] was 24.5 µM (active); in experiment [5] it was 27.5 µM (active); in experiment [2] it was 17.4 µM (active); in experiment [3] it was 27.5 µM (active); in experiment [4] it was 48.6 µM (active).

Take `CCCOC(=O)c1ccc(O)cc1`: the result in experiment [7] was inactive.

Regarding `c1ccc(-c2ccc(C(c3ccccc3)n3ccnc3)cc2)cc1` (stereo not drawn), the compound was classed as inactive in experiment [7]. Besides, in experiment [8], the Potency is 26.6 µM (active). Further, the Potency result in experiment [9] and in [3] was “inactive” each time.

Consider `CCCCCCCCCCCCN1CCCC1=O`, for which the outcome in [7] was inactive. Further, the Potency in [2] was 49 µM (active).

Regarding `CCCCCCCCCCCCCCCCCCNC(=O)OC1CCN(C(=O)OC[C@H](COC(=O)N(Cc2cccc[n+]2CC)C(=O)c2ccccc2OC)OC)CC1`, the result in [7] was inactive. Also, the Potency in [6] was 33.5 µM (active); in experiment [2], 26.6 µM (active); in [3], 21.3 µM (active). In experiment [9], the Potency entry is “inactive”.

With `COc1cccc(-c2ccc(/C=C\CN3CCCCCC3)cc2Cl)c1`, the Potency result in experiment [8] and in experiment [10] was “inactive” throughout. Moreover, in experiment [1], the result was inactive.

For `c1ccc2occc2c1`, the Potency in [2] was 49 µM (active). In [4], the Potency result was “inactive”.

In the case of `CN(C)CCOc1ccc(/C(=C(/CCCl)c2ccccc2)c2ccccc2)cc1`, the Potency was 10.3 µM (active) in experiment [6]; 40.9 µM (active) in experiment [5]; 12.9 µM (active) in experiment [2]; 12.9 µM (active) in [3]; 51 µM (active) in [4].

Consider `O=C(CCCCCCCCc1cccnc1)N1CCC(C=C(c2ccccc2)c2ccccc2)CC1`, for which the Potency result in experiment [5], in [9] and in experiment [3] was “inactive” throughout. The Potency in experiment [4] was 68.6 µM (active).

Turning to `O=C(Nc1ccccc1)c1cc(Cl)ccc1O`, the call in experiment [1] was inactive. For the same compound, the Potency in [2] was 12.3 µM (active); in experiment [3], 12.3 µM (active); in experiment [4], 24.3 µM (active).

In the case of `CCOc1ccc([N+](=O)[O-])cc1`, the Potency is 44.3 µM (active) in experiment [6], 49.7 µM (active) in [2] and 22.2 µM (active) in experiment [3].

For `c1ccc2cc3c4ccccc4c4ccccc4c3cc2c1`, in [7], the outcome was inactive. The Potency entry in [6], in experiment [8], in [5], in experiment [9], in [2] and in experiment [3] was “inactive” throughout.

Turning to `Cc1ccc2nc(-c3ccc(N)cc3)sc2c1S(=O)(=O)O`, the Potency result in experiment [5], in experiment [2], in [3] and in experiment [4] was “inactive” in each case.

`CCSCC`: the Potency entry in experiment [10], in experiment [5], in experiment [3] and in [4] was “inactive” each time.

For the compound `Cc1cc(Br)ccc1NC(=O)CCl`, the Potency was 24.5 µM (active) in experiment [6]; 19.5 µM (active) in experiment [5]; 12.3 µM (active) in [2]; 19.5 µM (active) in experiment [3]; 27.3 µM (active) in experiment [4].

With `CN[C@H]1CC[C@@H](c2ccc(Cl)c(Cl)c2)c2ccc(S(N)(=O)=O)cc21`, the Potency in experiment [6] was 12.3 µM (active); in experiment [8] it was 34.7 µM (active); in experiment [10] it was 49 µM (active); in experiment [5] it was 24.5 µM (active); in [2], 17.4 µM (active); in [3], 21.9 µM (active).

`CC(C)c1ccc2sc3ccccc3c(=O)c2c1`: the Potency entry in experiment [10], in experiment [5], in experiment [3] and in experiment [4] was “inactive” throughout.

As to `CCCCC/C=C\C=C\C(=O)OCC`, in experiment [1], the compound was called inactive. Besides, in experiment [2], the Potency was 40.5 µM (active). The Potency result in experiment [3] was “inactive”.
